In all, about 2,100 compounds went through this assay and about 260 (12%) were called active. Another 58% or so got no clear call; they are omitted. Calls follow the shape of the dose curve; as a rule, active = well fitted cell-killing curve with a large enough effect; inconclusive = small, poorly fitted or top-dose-only effect, or effect the other way; inactive = flat fitted curve, though single readings scatter. The list shows a part of the results. Entries that show only a call come without a potency.
Potency is read from the fitted curve at half-maximal effect.

This experiment is described as follows: Viability Counterscreen for Confirmatory qHTS for Inhibitors of ATXN expression. Also: nearly all actives have a fitted effect of over 50% in size. To be noted: HEK-293 ATXN2-luc cells viability, CellTiter-Fluor, 24 h. In a few lines:
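Luminescence read-out (SteadyGlo, 5 min) followed a 30 min Gly-Phe-AFC (25 uM final) viability fluorescence read. ATXN2-luciferase reporter cells were exposed 24 h to a dilution series. Medium-only wells served as the 100% inhibition reference.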
Turning to `COC(=O)C(Cc1ccc(O)cc1)NC(=O)C(C)Oc1ccccc1` (stereo not drawn), the Potency result is “inactive”.

In the case of `CN(C)CCNc1ncnc2c1sc1nc(N3CCCC3)c3c(c12)CC(C)(C)OC3`, the Potency is 25.1 µM (active).

As to `COC(=O)c1c(C)oc2ccc(N(C(=O)c3ccncc3)S(=O)(=O)c3ccc(C)cc3C)cc12`, the Potency entry is “inactive”.

As to `CCN1CCN(C(=S)c2ccc(-c3ccccc3)cc2)CC1`, the Potency result is “inactive”.

Regarding `Cn1c(SCC(=O)N/N=C/c2ccc([N+](=O)[O-])s2)nnc1-c1ccc(Cl)cc1`, the Potency is 11.2 µM (active).

As for `CCCC(=O)Nc1c(C(=O)OCC)[nH]c2ccccc12`, the Potency entry was “inactive”.

`CC(NC(=O)Nc1cccc([N+](=O)[O-])c1)(C(F)(F)F)C(F)(F)F`: the Potency result is “inactive”.

`CN(CC(=O)Nc1ccc(Cl)c(C(F)(F)F)c1)C(=O)c1cccnc1Sc1ccccc1`: the Potency result is “inactive”.

On to `CCN(CC)CCC(c1ccc2c(c1)OCO2)c1c(OC)cc(OC)c2c(-c3ccccc3)cc(=O)oc12` (stereo not drawn), for which the Potency was 20 µM (active).

For the molecule `CCn1c2ccccc2c2cc(/C=N/n3cnnc3)ccc21`, the Potency result was “inactive”.

For the molecule `O=C1c2cccc3c([N+](=O)[O-])ccc(c23)C(=O)N1c1ccc(Cl)cn1`, the Potency result was “inactive”.

For `O=C(CSc1nnc(-c2ccc(Br)cc2)o1)Nc1cccc(C(=O)O)c1`, the Potency result was “inactive”.

In the case of `NC(N)=N/N=C/c1ccc2cccc(OCc3ccccc3)c2n1`, the Potency is 15.8 µM (active).

On to `O=C(CSc1ccc2ccccc2c1)Nc1nc2ccccc2[nH]1`, for which the Potency entry is “inactive”.

As for `CCC(=O)NC(c1ccc(Cl)cc1Cl)c1ccc2cccnc2c1O` (stereo not drawn), the Potency is 7.94 µM (active).

Turning to `N#Cc1ccccc1NC(=O)C1SC(=Nc2ccccc2)C(C(=O)Nc2ccc(Cl)cc2)=C1N` (stereo not drawn), the Potency entry was “inactive”.

For the molecule `COc1cc(/C=C2\SC(=O)N(CC(=O)Nc3ccccc3F)C2=O)cc(Cl)c1O`, the Potency result was “inactive”.

With `Cc1cccn2c(=O)c3cc(C(=O)NCCN4CCOCC4)c(=N)n(Cc4ccc(F)cc4)c3nc12`, the Potency result was “inactive”.

With `Cn1c(/C=C/c2ccc(Cl)cc2Cl)c([N+](=O)[O-])c(=O)n(C)c1=O`, the Potency was 22.4 µM (active).

Regarding `O=C(Cc1coc2cc3c(cc12)CCC3)OCC(=O)N1CCCC1=O`, the Potency entry is “inactive”.

Turning to `COCCCNCCCOc1ccc(Cl)cc1C(C)(C)C`, the Potency is 35.5 µM (active).

Turning to `Cc1ccc(Cl)cc1-c1ccc(C=Nc2ccc(N3CCOCC3)cc2)o1`, the Potency result is “inactive”.

Take `N#C/C(=N\Nc1cccc([N+](=O)[O-])c1)C(=O)c1ccc(Br)cc1`: the Potency is 2.51 µM (active).

For the molecule `O=C(NCCc1csc(-c2cccnc2)n1)c1cccc(Cl)c1`, the Potency entry was “inactive”.

Turning to `Cc1ccc(S(=O)(=O)c2c(N)n(CC3CCOC3)c3nc4ccccc4nc23)cc1` (stereo not drawn), the Potency entry is “inactive”.

For the molecule `COCCCn1c(N)c(-c2nc3ccccc3n2C)c2nc3ccccc3nc21`, the Potency entry was “inactive”.

As for `OCC1(CCOc2ccccc2)CCN(CC2=Cc3cc(Cl)ccc3OC2)CC1`, the Potency entry is “inactive”.

As for `CCN(c1ccccc1)S(=O)(=O)c1ccc(C(=O)N(CCCN(C)C)c2nc3c(C)cccc3s2)cc1`, the Potency was 20 µM (active).

Turning to `O=C(CNc1cccc(C(F)(F)F)c1)Nc1cccc(S(=O)(=O)N2CCCC2)c1`, the Potency result was “inactive”.

For the molecule `CCCC(=O)Nc1ccc2nc(SCC(=O)N3CCCC3)sc2c1`, the Potency entry is “inactive”.

Take `Nc1c(C(=O)NCc2ccccc2)c2nc3ccccc3nc2n1-c1ccc2c(c1)OCO2`: the Potency entry is “inactive”.

Regarding `COc1ccc(C2CC(c3cccc(Cl)c3)=NN2c2ccc(S(N)(=O)=O)cc2)cc1` (stereo not drawn), the Potency entry is “inactive”.

With `C/C(=N\NC(=O)c1ccc(CN2CCc3ccccc3C2)cc1)c1ccccc1O`, the Potency result was “inactive”.

The values are drawn from PubChem BioAssay AID1745850 (National Center for Advancing Translational Sciences (NCATS), 2022).
